Results taken from the supplement of paper PMC10037445.
In all, about 2,900 compounds were measured (“NF-kB SEAP reporter activity, fold change vs agonist alone”: median about 0.99, highest 2% from about 2.6 on). Shown is part of a subset that was picked to be rich in the highest values.

Tests used:
RAW-Dual [1] = assay: NF-kB SEAP reporter activity, fold change vs agonist alone; cytotoxicity flag (confluency mask): not cytotoxic; higher = enhanced NF-kB activity
In short: (§1)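 RAW-Dual macrophages were seeded in DMEM at 50,000 cells/well in 384-well plates, given 50 nL of library stock by pin tool, and given a PRR agonist 1 h later. Plates were held at 37 °C, 5% CO2 for 20 hours, after which supernatant was read for IRF by QuantiLuc luminescence and for NF-κB by QuantiBlue absorbance at 620 nm. Reporter activity is expressed as fold change over wells that received agonist alone. A well was called cytotoxic when IncuCyte confluency fell below 70% of agonist controls in both mask sets.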

RAW-Dual [2] = assay: NF-kB SEAP reporter activity, fold change vs agonist alone; higher = enhanced NF-kB activity
In short: as §1

RAW-Dual [3] = assay: NF-kB SEAP reporter activity, fold change vs agonist alone; cytotoxicity flag (confluency mask): cytotoxic (confluency <70% of control); higher = enhanced NF-kB activity
In short: as §1

[4] = agonist: ODN 1826 (TLR9) 0.5 ug/mL
[5] = agonist: Pam2CSK4 (TLR2/6) 0.1 ug/mL
[6] = agonist: Pam3CSK4 (TLR2/1) 0.1 ug/mL
[7] = library stock concentration (final ~1000-fold dilution): 10 mM, cytotoxicity flag (confluency mask): not cytotoxic, agonist: Imiquimod (TLR7) […]
[8] = library stock concentration (final ~1000-fold dilution): 10 mM, cytotoxicity flag (confluency mask): not cytotoxic, agonist: MPLA (TLR4) […]
[9] = library stock concentration (final ~1000-fold dilution): 10 mM, cytotoxicity flag (confluency mask): cytotoxic (confluency <70% of control), agonist: Imiquimod (TLR7) […]
[10] = library stock concentration (final ~1000-fold dilution): 10 mM, cytotoxicity flag (confluency mask): cytotoxic (confluency <70% of control), agonist: MPLA (TLR4) […]
[11] = library stock concentration (final ~1000-fold dilution): 1 mM, cytotoxicity flag (confluency mask): not cytotoxic, agonist: Imiquimod (TLR7) […]
[12] = library stock concentration (final ~1000-fold dilution): 1 mM, cytotoxicity flag (confluency mask): not cytotoxic, agonist: MPLA (TLR4) […]

## Nc1nc2cc(-c3ccc4ncc(C(=O)N5CCOCC5)n4c3)ccc2o1 (library stock concentration (final ~1000-fold dilution): 10 mM)
RAW-Dual [1]; agonist: LPS (TLR4) 0.1 ug/mL
  NF-kB SEAP reporter activity: 0.841
RAW-Dual [1]; [4]
  NF-kB SEAP reporter activity: 1.02
RAW-Dual [1]; [5]
  NF-kB SEAP reporter activity: 0.774
RAW-Dual [1]; [6]
  NF-kB SEAP reporter activity: 0.811

## Nc1nc2cc(-c3ccc4ncc(C(=O)N5CCOCC5)n4c3)ccc2o1
RAW-Dual [2]; [7]
  NF-kB SEAP reporter activity: 1.09
RAW-Dual [2]; [8]
  NF-kB SEAP reporter activity: 1.09

## CCOC(=O)c1cnc2ccc(-c3cncc(NS(=O)(=O)c4ccccc4)c3)cn12
RAW-Dual [2]; [9]
  NF-kB SEAP reporter activity: 1.31
RAW-Dual [2]; [10]
  NF-kB SEAP reporter activity: 2.94

## CCOC(=O)c1cnc2ccc(-c3cncc(NS(=O)(=O)c4ccccc4)c3)cn12 (library stock concentration (final ~1000-fold dilution): 10 mM)
RAW-Dual [3]; agonist: LPS (TLR4) 0.1 ug/mL
  NF-kB SEAP reporter activity: 7.43
RAW-Dual [3]; [4]
  NF-kB SEAP reporter activity: 2.4
RAW-Dual [3]; [5]
  NF-kB SEAP reporter activity: 1.68
RAW-Dual [3]; [6]
  NF-kB SEAP reporter activity: 3.96

## Cn1c(-c2ccccc2C(F)(F)F)nnc1C12CCC(c3noc(C4CC(F)(F)C4)n3)(CC1)CC2
RAW-Dual [2]; [7]
  NF-kB SEAP reporter activity: 0.868
RAW-Dual [2]; [8]
  NF-kB SEAP reporter activity: 1.3

## Cn1c(-c2ccccc2C(F)(F)F)nnc1C12CCC(c3noc(C4CC(F)(F)C4)n3)(CC1)CC2 (library stock concentration (final ~1000-fold dilution): 10 mM)
RAW-Dual [1]; agonist: LPS (TLR4) 0.1 ug/mL
  NF-kB SEAP reporter activity: 1.22
RAW-Dual [1]; [4]
  NF-kB SEAP reporter activity: 0.41
RAW-Dual [1]; [5]
  NF-kB SEAP reporter activity: 0.827
RAW-Dual [1]; [6]
  NF-kB SEAP reporter activity: 1.16

## CCCCCCOC(=O)c1cc(=O)c(O)c2c(O)c(O)c(OC)cc2c1 (library stock concentration (final ~1000-fold dilution): 1 mM)
RAW-Dual [1]; agonist: LPS (TLR4) 0.1 ug/mL
  NF-kB SEAP reporter activity: 1.14
RAW-Dual [1]; [4]
  NF-kB SEAP reporter activity: 0.931
RAW-Dual [1]; [5]
  NF-kB SEAP reporter activity: 0.872
RAW-Dual [1]; [6]
  NF-kB SEAP reporter activity: 0.85

## CCCCCCOC(=O)c1cc(=O)c(O)c2c(O)c(O)c(OC)cc2c1
RAW-Dual [2]; [11]
  NF-kB SEAP reporter activity: 1.03
RAW-Dual [2]; [12]
  NF-kB SEAP reporter activity: 1.23

## CCCN(CCC)C(=O)C1=Cc2ccc(-c3ccc(C(=O)N4CCCC4)cc3)cc2N=C(N)C1 (library stock concentration (final ~1000-fold dilution): 1 mM)
RAW-Dual [1]; agonist: LPS (TLR4) 0.1 ug/mL
  NF-kB SEAP reporter activity: 2.58
RAW-Dual [1]; [4]
  NF-kB SEAP reporter activity: 1.07
RAW-Dual [1]; [5]
  NF-kB SEAP reporter activity: 1.16
RAW-Dual [1]; [6]
  NF-kB SEAP reporter activity: 1.26

## CCCN(CCC)C(=O)C1=Cc2ccc(-c3ccc(C(=O)N4CCCC4)cc3)cc2N=C(N)C1
RAW-Dual [2]; [11]
  NF-kB SEAP reporter activity: 1.22
RAW-Dual [2]; [12]
  NF-kB SEAP reporter activity: 1.82

## CCOC(=O)C1=Cc2ccc(C(F)(F)C(F)(F)F)cc2N=C(N)C1 (library stock concentration (final ~1000-fold dilution): .1 mM)
RAW-Dual [1]; agonist: LPS (TLR4) 0.1 ug/mL
  NF-kB SEAP reporter activity: 1.34
RAW-Dual [1]; [4]
  NF-kB SEAP reporter activity: 1.25
RAW-Dual [1]; [5]
  NF-kB SEAP reporter activity: 1.09
RAW-Dual [1]; [6]
  NF-kB SEAP reporter activity: 1.17

## CCOC(=O)C1=Cc2ccc(C(F)(F)C(F)(F)F)cc2N=C(N)C1
RAW-Dual [2]; library stock concentration (final ~1000-fold dilution): .1 mM, cytotoxicity flag (confluency mask): not cytotoxic, agonist: Imiquimod (TLR7) […]
  NF-kB SEAP reporter activity: 0.718
RAW-Dual [2]; library stock concentration (final ~1000-fold dilution): .1 mM, cytotoxicity flag (confluency mask): not cytotoxic, agonist: MPLA (TLR4) […]
  NF-kB SEAP reporter activity: 1.18

## Cl.Nc1ccn(C2OC(CO)C(O)C2O)c(=O)n1 (configuration not stated)
RAW-Dual [2]; [7]
  NF-kB SEAP reporter activity: 1.72
RAW-Dual [2]; [8]
  NF-kB SEAP reporter activity: 1.42

## Cl.Nc1ccn(C2OC(CO)C(O)C2O)c(=O)n1 (configuration not stated) (library stock concentration (final ~1000-fold dilution): 10 mM)
RAW-Dual [1]; agonist: LPS (TLR4) 0.1 ug/mL
  NF-kB SEAP reporter activity: 0.959
RAW-Dual [1]; [4]
  NF-kB SEAP reporter activity: 1.65
RAW-Dual [1]; [5]
  NF-kB SEAP reporter activity: 1.16
RAW-Dual [1]; [6]
  NF-kB SEAP reporter activity: 1.35

## C=C1CC[C@@H]2[C@](C)(CO)[C@H](O)CC[C@@]2(C)[C@@H]1/C=C/C1=CCOC1=O
RAW-Dual [2]; [7]
  NF-kB SEAP reporter activity: 0.706
RAW-Dual [2]; [8]
  NF-kB SEAP reporter activity: 0.901

## C=C1CC[C@@H]2[C@](C)(CO)[C@H](O)CC[C@@]2(C)[C@@H]1/C=C/C1=CCOC1=O (library stock concentration (final ~1000-fold dilution): 10 mM)
RAW-Dual [1]; agonist: LPS (TLR4) 0.1 ug/mL
  NF-kB SEAP reporter activity: 0.755
RAW-Dual [1]; [4]
  NF-kB SEAP reporter activity: 0.721
RAW-Dual [1]; [5]
  NF-kB SEAP reporter activity: 0.5
RAW-Dual [1]; [6]
  NF-kB SEAP reporter activity: 0.597

## Cl.Cl.O=c1cc(CN2CCOCC2)occ1OCCCCCSc1ccnc2cc(C(F)(F)F)ccc12
RAW-Dual [2]; [9]
  NF-kB SEAP reporter activity: 0.953
RAW-Dual [2]; [10]
  NF-kB SEAP reporter activity: 0.895

## Cl.Cl.O=c1cc(CN2CCOCC2)occ1OCCCCCSc1ccnc2cc(C(F)(F)F)ccc12 (library stock concentration (final ~1000-fold dilution): 10 mM)
RAW-Dual [3]; agonist: LPS (TLR4) 0.1 ug/mL
  NF-kB SEAP reporter activity: 0.81
RAW-Dual [3]; [4]
  NF-kB SEAP reporter activity: 0.603
RAW-Dual [3]; [5]
  NF-kB SEAP reporter activity: 0.59
RAW-Dual [3]; [6]
  NF-kB SEAP reporter activity: 0.529

## Nc1ncnc2[nH]nc(Nc3ccc(F)cc3)c12
RAW-Dual [2]; [7]
  NF-kB SEAP reporter activity: 1.13
RAW-Dual [2]; [8]
  NF-kB SEAP reporter activity: 2.6

## Fc1ccc(CNc2ncnc3ccc(F)cc23)cc1 (library stock concentration (final ~1000-fold dilution): 10 mM)
RAW-Dual [1]; agonist: LPS (TLR4) 0.1 ug/mL
  NF-kB SEAP reporter activity: 2.47
RAW-Dual [1]; [4]
  NF-kB SEAP reporter activity: 1.19
RAW-Dual [1]; [5]
  NF-kB SEAP reporter activity: 1.06
RAW-Dual [1]; [6]
  NF-kB SEAP reporter activity: 1.25

## Nc1ncnc2[nH]nc(Nc3ccc(F)cc3)c12 (library stock concentration (final ~1000-fold dilution): 10 mM)
RAW-Dual [1]; agonist: LPS (TLR4) 0.1 ug/mL
  NF-kB SEAP reporter activity: 6.5
RAW-Dual [1]; [4]
  NF-kB SEAP reporter activity: 1.43
RAW-Dual [1]; [5]
  NF-kB SEAP reporter activity: 0.872
RAW-Dual [1]; [6]
  NF-kB SEAP reporter activity: 1.26

## Fc1ccc(CNc2ncnc3ccc(F)cc23)cc1
RAW-Dual [2]; [7]
  NF-kB SEAP reporter activity: 0.988
RAW-Dual [2]; [8]
  NF-kB SEAP reporter activity: 1.47

## COc1cc2c(cc1Cc1cccc(Cl)c1F)c(=O)c(C(=O)O)cn2C(CO)C(C)C (configuration not stated) (library stock concentration (final ~1000-fold dilution): 10 mM)
RAW-Dual [1]; agonist: LPS (TLR4) 0.1 ug/mL
  NF-kB SEAP reporter activity: 1.45
RAW-Dual [1]; [4]
  NF-kB SEAP reporter activity: 1.08
RAW-Dual [1]; [5]
  NF-kB SEAP reporter activity: 0.664
RAW-Dual [1]; [6]
  NF-kB SEAP reporter activity: 0.625

## COc1cc2c(cc1Cc1cccc(Cl)c1F)c(=O)c(C(=O)O)cn2C(CO)C(C)C (configuration not stated)
RAW-Dual [2]; [7]
  NF-kB SEAP reporter activity: 1.06
RAW-Dual [2]; [8]
  NF-kB SEAP reporter activity: 1.17

## O=C1c2ccc(O)cc2C(=O)c2ccc(O)cc21
RAW-Dual [2]; [8]
  NF-kB SEAP reporter activity: 1.26

## O=C1c2ccc(O)cc2C(=O)c2ccc(O)cc21 (library stock concentration (final ~1000-fold dilution): 10 mM)
RAW-Dual [1]; agonist: LPS (TLR4) 0.1 ug/mL
  NF-kB SEAP reporter activity: 1.38
RAW-Dual [1]; [4]
  NF-kB SEAP reporter activity: 1.04
RAW-Dual [1]; [5]
  NF-kB SEAP reporter activity: 1.32
RAW-Dual [1]; [6]
  NF-kB SEAP reporter activity: 1.16
